According to PubChem BioAssay (Tox21):
Results filed as inconclusive are left out. Where a call stands in place of a potency, no number is given. Values without a mark were called inactive. Calls of active or inactive are those of the source. The call rests on the fitted dose curve.

Target: Beta-2 adrenergic receptor (Homo sapiens) (UniProt P07550)
Assay: Adrenergic beta2 receptor (ADRB2) small molecule agonists, cell-based qHTS assay (AID 1963593);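 further: CHO cells stably overexpressing human ADRB2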
Summary of the method: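 CHO cells stably over-expressing ADRB2 were plated overnight at 37C, then dosed with compounds plus a stimulation mix containing 100uM IBMX and 25uM Ro-20-1724 for 0.5hr at room temperature. cAMP was measured by HTRF competition, 1hr.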

Chain of Beta-2 adrenergic receptor (Homo sapiens) (P07550 whole entry, looked up): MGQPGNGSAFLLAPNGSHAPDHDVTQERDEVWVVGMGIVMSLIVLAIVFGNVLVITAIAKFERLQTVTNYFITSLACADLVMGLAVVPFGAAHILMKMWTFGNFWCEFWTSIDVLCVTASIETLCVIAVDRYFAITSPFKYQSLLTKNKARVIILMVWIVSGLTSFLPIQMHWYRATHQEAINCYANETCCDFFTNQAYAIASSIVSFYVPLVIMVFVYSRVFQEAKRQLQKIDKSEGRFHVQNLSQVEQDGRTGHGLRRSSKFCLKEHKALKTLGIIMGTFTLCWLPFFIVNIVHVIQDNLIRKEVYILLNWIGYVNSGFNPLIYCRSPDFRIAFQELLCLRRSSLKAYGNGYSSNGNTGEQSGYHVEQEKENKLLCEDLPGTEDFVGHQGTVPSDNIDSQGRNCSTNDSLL

| SMILES | Potency | activation |
| --- | --- | --- |
| Cc1cc(C(C)(C)C)c(O)c(C)c1CC1=NCCN1 | inactive |  |
| CCCN(CCC)C(=O)C(CCC(=O)O)NC(=O)c1ccccc1 (stereo unspecified) | inactive |  |
| COc1ccc(C(=O)N2CCN(CC(=O)N3CCOCC3)CC2)cc1 | inactive |  |
| CCCCCCCC/C=C\CCCCCCCC(=O)OC[C@@H](O)[C@H]1OC[C@H](O)[C@H]1O | inactive |  |
| CCCc1nn(C)c2c(=O)[nH]c(-c3cc(S(=O)(=O)N4CCN(C)CC4)ccc3OCC)nc12 | inactive |  |
| CN(C)CCC[C@@]1(c2ccc(F)cc2)OCc2cc(C#N)ccc21 | inactive |  |
| O=c1c2ccccc2nnn1CCl | inactive |  |
| CCOC(=O)C(=O)CCCCCCl | inactive |  |
| C[N+](C)(C)CC(O)CC(=O)[O-] (stereo unspecified) | inactive |  |
| O=C(NCCN1CCOCC1)c1ccc(Cl)cc1 | inactive |  |
| CCCNC(C)C(=O)Nc1ccccc1C (stereo unspecified) | inactive |  |
| CC(N)C12CC3CC(CC(C3)C1)C2 (stereo unspecified) | inactive |  |
| CC(C)[C@H](N)C(=O)OCCOCn1cnc2c(=O)[nH]c(N)nc21 | inactive |  |
| C[C@H]1C[C@H]2[C@@H]3CCC4=CC(=O)C=C[C@]4(C)[C@@]3(F)[C@@H](O)C[C@]2(C)[C@@]1(O)C(=O)COP(=O)(O)O | inactive |  |
| CC[C@H]1OC(=O)[C@H](C)[C@@H](O[C@H]2C[C@@](C)(OC)[C@@H](O)[C@H](C)O2)[C@H](C)[C@@H](O[C@@H]2O[C@H](C)C[C@H](N(C)C)[C@H]2O)[C@](C)(OC)C[C@@H](C)C(=O)[C@H](C)[C@@H](O)[C@]1(C)O | inactive |  |
| CCCCCCOc1ccc(N)cc1 | inactive |  |
| NS(=O)(=O)c1cc(C2(O)NC(=O)c3ccccc32)ccc1Cl (stereo unspecified) | inactive |  |
| COc1ncnc(NS(=O)(=O)c2ccc(N)cc2)c1OC | inactive |  |
| CCN[C@@H]1C[C@H](N)[C@@H](OC2OC(CN)=CCC2N)[C@H](O)[C@H]1O[C@H]1OC[C@](C)(O)[C@H](NC)[C@H]1O (stereo partly specified) |  | 7.07% [at 0.349 µM] |
| O=NN(CCCl)C(=O)NC1CCCCC1 | inactive |  |
| CC(C)NNC(=O)c1ccncc1 | inactive |  |

| SMILES | Potency | activation |
| --- | --- | --- |
| CC[C@H]1OC(=O)[C@H](C)[C@@H](O[C@H]2C[C@@](C)(OC)[C@@H](O)[C@H](C)O2)[C@H](C)[C@@H](O[C@@H]2O[C@H](C)C[C@H](N(C)C)[C@H]2O)[C@](C)(O)C[C@@H](C)C(=O)[C@H](C)[C@@H](O)[C@]1(C)O | inactive |  |
| CC[N+](CC)(CC)CCOc1cccc(OCC[N+](CC)(CC)CC)c1OCC[N+](CC)(CC)CC | inactive |  |
| CCCCNc1ccc(C(=O)OCCN(C)C)cc1 | inactive |  |
| COC(=O)C(c1ccccc1Cl)N1CCc2sccc2C1 (stereo unspecified) | inactive |  |
| OC(CCCN1CCCCC1)(c1ccccc1)c1ccccc1 | inactive |  |
| Cc1cn[nH]c1 | inactive |  |
| Cc1ccc(C(=O)c2ccc(CC(=O)O)n2C)cc1 | inactive |  |
| CCCCOc1ccc(OCCCN2CCOCC2)cc1 | inactive |  |
| CCCCN1CCCC[C@H]1C(=O)Nc1c(C)cccc1C | inactive |  |
| CCN1CCC[C@H]1CNC(=O)c1cc(S(N)(=O)=O)ccc1OC | inactive |  |
| CCCS(=O)c1ccc2nc(NC(=O)OC)[nH]c2c1 (stereo unspecified) | inactive |  |
| CNC(=O)c1cnn(-c2nc(N)c3ncn([C@@H]4O[C@H](CO)[C@@H](O)[C@H]4O)c3n2)c1 | inactive |  |
| BrC/C=C/CBr | inactive |  |
| CCOC(=O)/C=C/C(=O)O | inactive |  |
| C=COCC(C)C | inactive |  |
| OCCSc1ccccc1 | inactive |  |
| Nc1cccc(S(=O)(=O)c2cccc(N)c2)c1 | inactive |  |
| CO[C@@H]1[C@H](OC(=O)/C=C/C=C/C=C/C=C/C(=O)O)CC[C@]2(CO2)[C@H]1[C@@]1(C)O[C@@H]1CC=C(C)C | inactive |  |
| C[N+]1(C)CCCC(OC(=O)C(O)(c2ccccc2)c2ccccc2)C1 (stereo unspecified) | inactive |  |
| N=C(N)c1ccc(OCCCOc2ccc(C(=N)N)cc2)cc1 | inactive |  |
